The text below walks through data of PubChem BioAssay.

Where “and” joins values, the source holds several entries; their conditions need not be identical. Equal entries are not always repeated. More than one record can exist for a structure, and the calls need not agree. Calls of active or inactive are those of the source.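 Rule for the calls, unless noted: active = compounds lowering colon cancer cell viability after pretreatment blocking the GSK3B kinase; inactive = the rest.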

The nature of assay [1]: stimulators of nuclear beta-catenin in C2C12, primary screen, imaging, WNT3A-conditioned medium, mouse C2C12, NPC library (AID 1117326; in the data active = nuclear beta-catenin stimulation mostly above about 4.2%, no sharp cut-off; inactive = mostly below about 10%; note: reference of the scale not given here). Conditions: stronger effect = higher value.
A short description of assay [2]: stimulators of insulin release from INS-1E, primary screen, cell-based, 5 mM glucose, NPC library (AID 1117329;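 active = compound raises insulin release from rat beta cells at 5 mM glucose, no numeric limit stated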; note: reference of the scale not given here). Conditions: rat INS-1E insulin secretion, at 10 µM, stronger effect = higher value.
The nature of assay [3]: growth inhibition of GSK3B-pretreated HCT116 cells – cell-based, CellTiter-Glo, 0.2 to 20 µM (AID 1117336). Conditions: HCT116 viability after GSK3B inhibitor, at 20 µM, stronger effect = higher value. A general note: In ATP-based viability assays light output follows the ATP content of the culture.
Assay [4] is described as follows: inhibition of endothelial tube formation, primary screen, imaging, VEGF stimulated, CD31 staining, tube area, NPC library (AID 1117340;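 active = compound that reduces growth-factor-driven endothelial tube area in a mixed cell culture, no cutoff stated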). Conditions: VEGF-stimulated ADSC/ECFC co-culture, at 10 µM, stronger effect = higher value.
A short description of assay [5]: glucagon-like peptide 1 release enhancers, primary assay, NCI-H716 cell line, NPC library (AID 1117341;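 active = compound raises GLP1 secretion from the human gut endocrine cells, with no numeric limit stated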; note: reference of the scale not given here). Conditions: NCI-H716 cells, at 10 µM, stronger effect = higher value.
Assay [6] can be described thus: HCT116 colon cancer cell growth inhibition, primary screen, CellTiter-Glo luminescence, NPC library (AID 1117342;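 active = compounds that lower survival of HCT116 colon cancer cells in the luminescence readout, no numeric limit stated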). The conditions noted are these: at 20 µM (top of the series).
A short description of assay [7]: CellTiter-Glo luminescent readout of SW480 viability loss, NPC library primary (AID 1117343;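 active = compounds that lower viability of the colon cancer cells in the luminescence readout, with no numeric limit stated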). The conditions noted are these: CellTiter-Glo luminescence; at 20 µM (top of the series).
Assay [8] is described as follows: decreased DLD-1 cellular survival, CellTiter-Glo luminescent readout, NPC compound collection, primary HTS (AID 1117346;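 active = compounds that lower survival of DLD-1 colon cancer cells in the luminescence readout, no cutoff given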). Conditions: DLD-1 viability, CellTiter-Glo luminescence; at 20 µM (top of the series).

For the compound `O=C(NCCc1c[nH]c2ccccc12)c1cccnc1`, the nuclear beta-catenin stimulation in assay [1] (at 10 µM) was 1% (inactive); in assay [1] (stimulation, at 2 µM), 1.7%. In assay [2], the insulin secretion stimulation is -2.7% (inactive). Besides, the viability decrease in assay [3] is 6.55% (inactive). In addition, the tube area decrease in assay [4] is 35.9% (inactive). For the same compound, in assay [5], the GLP1 secretion stimulation is 0.6% (inactive). Also, in assay [6], the inhibition of viability was -5.5% (inactive). In addition, the results for the viability decrease (inhibition) in assay [7] and in assay [8] were 71.3% (active) and -0.95% (inactive), respectively.
Consider `O=C(Nc1ccc(Oc2ccc(Cl)cc2)c(Cl)c1)c1cc(I)cc(I)c1O`, for which the nuclear beta-catenin stimulation in assay [1] (at 10 µM) is 6.2% (inactive); in assay [1] (stimulation, at 2 µM), 1.3%. Further, the insulin secretion stimulation in assay [2] is 0.2% (inactive). Also, the viability decrease in assay [3] is 122% (active). Also, the tube area decrease in assay [4] was 109% (active). The GLP1 secretion stimulation in assay [5] is 29.8% (active). In addition, in assay [6], the inhibition of viability was 128% (active). In addition, the viability decrease (inhibition) is 161% (active) in assay [7] and 102% (active) in assay [8].
For `C=Cc1c(C)c2cc3nc(cc4[nH]c(cc5nc(cc1[nH]2)C(C)=C5CCC(=O)O)c(CCC(=O)OC)c4C)[C@@]1(C)C3=CC=C(C(=O)OC)[C@@H]1C(=O)OC`, the nuclear beta-catenin stimulation in assay [1] (at 10 µM) was 16.7% (inactive); in assay [1] (stimulation, at 2 µM), 0.4%. Besides, in assay [2], the insulin secretion stimulation is 1.5% (inactive). The viability decrease in assay [3] was 97.7% (active). In addition, the tube area decrease in assay [4] is -206% (inactive). Besides, the GLP1 secretion stimulation in assay [5] was -1.9% (inactive). For the same compound, the inhibition of viability in assay [6] was 92.4% (active). Besides, the viability decrease (inhibition) in assay [7] was 98.2% (active); in assay [8], 99.9% (active).
Regarding `CC(O)COc1ccccc1` (stereo unspecified), the nuclear beta-catenin stimulation is -0.1% (inactive) in assay [1] (at 10 µM) and 1.5% in assay [1] (stimulation, at 2 µM). In addition, in assay [2], the insulin secretion stimulation is -0.2% (inactive). Also, the viability decrease in assay [3] is -28.5% (inactive). Moreover, in assay [4], the tube area decrease was 11.1% (inactive). The GLP1 secretion stimulation in assay [5] was 0.5% (inactive). Further, the inhibition of viability in assay [6] is -11.1% (inactive). The viability decrease (inhibition) was -146% (inactive) in assay [7] and -19.2% (inactive) in assay [8].
Regarding `O=C(OCC1(COC(=O)c2cccnc2)CCCC(COC(=O)c2cccnc2)(COC(=O)c2cccnc2)C1O)c1cccnc1`, the nuclear beta-catenin stimulation was -1.3% (inactive) in assay [1] (at 10 µM) and -0.2% in assay [1] (stimulation, at 2 µM). The insulin secretion stimulation in assay [2] is 7.7% (inactive). For the same compound, in assay [3], the viability decrease was -3.6% (inactive). Moreover, in assay [4], the tube area decrease was -7.3% (inactive). The GLP1 secretion stimulation in assay [5] is -3.3% (inactive). The inhibition of viability in assay [6] was 9.9% (inactive). The viability decrease (inhibition) in assay [7] and in assay [8] was -3.1% (inactive) in each case.
`Cc1c(C)c2c(c(C)c1OC(=O)CCC(=O)O)CC[C@@](C)(CCC[C@H](C)CCC[C@H](C)CCCC(C)C)O2`: the nuclear beta-catenin stimulation was -0.9% (inactive) in assay [1] (at 10 µM) and -0.6% in assay [1] (stimulation, at 2 µM). Moreover, the insulin secretion stimulation in assay [2] was 2.6% (inactive). The viability decrease in assay [3] was 36.4% (inactive). Further, the tube area decrease in assay [4] is 61.9% (active). Further, the GLP1 secretion stimulation in assay [5] is -3.2% (inactive). The inhibition of viability in assay [6] was 54.9% (active). Moreover, the viability decrease (inhibition) was 75% (active) in assay [7] and 66% (active) in assay [8].
As for `CC(C)(C)C(=O)NCCCC(=O)O`, the nuclear beta-catenin stimulation in assay [1] (at 10 µM) is -1.1% (inactive); in assay [1] (stimulation, at 2 µM) it was 2.4%. Besides, in assay [2], the insulin secretion stimulation is 2.7% (inactive). In assay [3], the viability decrease was -7.9% (inactive). For the same compound, the tube area decrease in assay [4] is 2% (inactive). The GLP1 secretion stimulation in assay [5] was -3.9% (inactive). The inhibition of viability in assay [6] is -1.1% (inactive). Moreover, the results for the viability decrease (inhibition) in assay [7] and in assay [8] were -0.2% (inactive) and -16.7% (inactive), respectively.
Consider `CCN(CC)C(=O)C1CN2CCc3cc(OC)c(OC)cc3C2CC1OC(C)=O` (stereo unspecified), for which the nuclear beta-catenin stimulation in assay [1] (at 10 µM) was -1.5% (inactive); in assay [1] (stimulation, at 2 µM), 1.3%. Also, the insulin secretion stimulation in assay [2] was 3.5% (inactive). In assay [3], the viability decrease is -0.1% (inactive). Moreover, the tube area decrease in assay [4] is 1.2% (inactive). Moreover, the GLP1 secretion stimulation in assay [5] is 10.9% (inactive). Further, the inhibition of viability in assay [6] is 17.1% (inactive). Further, the viability decrease (inhibition) in assay [7] is 6.1% (inactive); in assay [8], -4.5% (inactive).
Turning to `C[C@@H](O)[C@H]1C(=O)N2C(C(=O)O)=C([C@H]3CCCO3)S[C@H]12`, the nuclear beta-catenin stimulation was 0.5% (inactive) in assay [1] (at 10 µM) and 0.5% in assay [1] (stimulation, at 2 µM). Also, in assay [2], the insulin secretion stimulation was -1.8% (inactive). Also, the viability decrease in assay [3] was 13.8% (inactive). Moreover, the tube area decrease in assay [4] is -11.6% (inactive). Further, the GLP1 secretion stimulation in assay [5] is 1.1% (inactive). In addition, the inhibition of viability in assay [6] was 3.4% (inactive). For the same compound, the viability decrease (inhibition) was 34.6% (inactive) in assay [7] and 11.2% (inactive) in assay [8].
As to `c1ccc2sc(SN3CCOCC3)nc2c1`, the nuclear beta-catenin stimulation in assay [1] (at 10 µM) is 0.5% (inactive); in assay [1] (stimulation, at 2 µM) it was 2.1%. In addition, the insulin secretion stimulation in assay [2] is -2.6% (inactive). Also, in assay [3], the viability decrease was 2.05% (inactive). The tube area decrease in assay [4] was 18.9% (inactive). The GLP1 secretion stimulation in assay [5] was -0.9% (inactive). In addition, in assay [6], the inhibition of viability was -10.4% (inactive). For the same compound, the results for the viability decrease (inhibition) in assay [7] and in assay [8] were 110% (active) and 6.4% (inactive), respectively.
As for `CC(=O)Nc1ccc(/C=N/NC(N)=S)cc1`, the nuclear beta-catenin stimulation is 0.3% (inactive) in assay [1] (at 10 µM) and 0.5% in assay [1] (stimulation, at 2 µM). For the same compound, the insulin secretion stimulation in assay [2] is -2.3% (inactive). The viability decrease in assay [3] was -4.65% (inactive). The tube area decrease in assay [4] is -8.1% (inactive). Further, in assay [5], the GLP1 secretion stimulation is 4.3% (inactive). Also, in assay [6], the inhibition of viability is 13.3% (inactive). Besides, the viability decrease (inhibition) in assay [7] was 13% (inactive); in assay [8], -1.8% (inactive).
Regarding `NC(CSCC(=O)O)C(=O)O` (stereo unspecified), the nuclear beta-catenin stimulation is 0.1% (inactive) in assay [1] (at 10 µM) and 1.5% in assay [1] (stimulation, at 2 µM). In assay [2], the insulin secretion stimulation is -0.7% (inactive). Besides, the viability decrease in assay [3] is -2.5% (inactive). In addition, the tube area decrease in assay [4] is 18.6% (inactive). Besides, the GLP1 secretion stimulation in assay [5] is -2.3% (inactive). In addition, the inhibition of viability in assay [6] was 0.7% (inactive). Also, the results for the viability decrease (inhibition) in assay [7] and in assay [8] were 0.9% (inactive) and -5.3% (inactive), respectively.
Take `Cc1cc(O)c2ccccc2c1O`: the nuclear beta-catenin stimulation was 53.2% (active) and 30.1% (inactive) in assay [1] (at 10 µM); 1.1% and -0.7% in assay [1] (stimulation, at 2 µM). Further, in assay [2], the insulin secretion stimulation is 5% (inactive) and 0.4% (inactive). In addition, the viability decrease in assay [3] is 101% (active) and 99.2% (active). In addition, the tube area decrease in assay [4] is 74.4% (active) and 26.8% (inactive). Besides, the GLP1 secretion stimulation in assay [5] is -6.3% (inactive) and -0.9% (inactive). The inhibition of viability in assay [6] is 102% (active) and 99.5% (active). Moreover, the viability decrease (inhibition) in assay [7] was 142% (active) and 102% (active); in assay [8] it was 104% (active) and 101% (active).
`CCOC(=O)C(=O)CCCCCCl`: the nuclear beta-catenin stimulation is 0.6% (inactive) in assay [1] (at 10 µM) and -1.9% in assay [1] (stimulation, at 2 µM). The insulin secretion stimulation in assay [2] is 1.45% (inactive). The viability decrease in assay [3] is 12.3% (inactive). Also, the tube area decrease in assay [4] was -8.5% (inactive). Further, the GLP1 secretion stimulation in assay [5] was -1% (inactive). Also, in assay [6], the inhibition of viability is 12.6% (inactive). The values for the viability decrease (inhibition) in assay [7] and in assay [8] were 11.4% (inactive) and 0.1% (inactive), respectively.
